Only a selection was taken, and hits are over-represented in it overall.
Pf Dd2 inh: blocks in vitro growth of P. falciparum Dd2; Potency, µM (top dose mostly 28.9 µM), hits mostly inhibitors; P. falciparum Dd2 growth, SYBR Green, 72 h; hit rate 4.3% among 120,000; AID 1347417; active means well fitted inhibition curve with a large enough effect; further: nearly all actives have a fitted effect of over 65% in size
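Readout: SYBR Green fluorescence, 485 nm excitation, 535 nm emission, after ~16 h lysis at 37C. Before that, Dd2-infected red cells (2.5% hematocrit) grew 72 h with compound, 29 uM top final concentration.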
Numbers stand for hits; 0 = inactive; [ ] = remark or other dose.

SMILES | Pf Dd2 inh
COCCOC1CN(C2CCN(C(=O)Nc3ccccc3F)CC2)C12CCCCC2 (stereo not drawn) | 0
CCc1ccc(C2=C(C)C(N3CCC(C(=O)NCc4ccccc4)CC3)=NS2(=O)=O)cc1 | 0
CN1CCOc2c(C(=O)NCCc3cnc[nH]3)cc(-c3ccccc3F)cc21 | 0
Cc1ncc2n1C(=O)N(C1CCN(C(=O)c3cccc(Cl)c3)CC1)C2 | 0
Cc1ccccc1CN1C[C@@H]2C(=O)N(CCc3ccccc3)C(=O)[C@@H]2C1 | 0
COCC1CCN(C(=O)COc2ccc(NC(=O)C3CC3)cn2)CC1 | 0
O=C(c1cccc(OC2CN(Cc3ccc(F)cc3Cl)C2)c1)N1CCOCC1 | 0
O=C(CCC1CCCN(S(=O)(=O)c2ccccc2)C1)N1CCN(c2ccccn2)CC1 (stereo not drawn) | 0
O=c1[nH]c(N2CCOCC2)nc2c1CCN(Cc1ccccc1Br)CC2 | 1.26µM
Cn1ncc(N2CCCC(CC(=O)N3CCSCC3)C2)cc1=O (stereo not drawn) | 0
O=C(N[C@H]1CCN2C(=O)c3cc(/C=C/c4ccc(O)cc4)ccc3NC(=O)[C@H]12)c1cnccn1 | 0
Cc1ccc(OCC(=O)NCCC2CCN(C(=O)Nc3ccc(F)cc3)CC2)cc1 | 13µM
O=C(CCCc1ccccc1)Nc1cccc(-c2nnc3n2CCCC3)c1 | 4.5µM
COc1ccc2c(c1)c1c(c(=O)n(-c3ccc(F)c(Cl)c3)c(=O)n1Cc1ccccc1F)n2C | 0
O=C(Nc1ccc2c(N3CCOCC3)ncnc2c1)c1ccc(F)c(Cl)c1 | 2.5µM
CNc1ccc(-c2noc([C@@H]3CCCN3Cc3cccnc3)n2)cn1 | 0
O=C(Cn1cccc1-c1nc(-c2ccccc2)no1)NCc1ccccc1Cl | 10µM
COCCC(=O)N1CCc2nc(N3CCN(C)CC3)sc2C1 | 0
COCCCNC(=O)c1cc(C)nc2onc(C3CCCNC3)c12 (stereo not drawn) | 0
CC(C)c1noc([C@@H]2C[C@H]3C(=O)NCCCCCCN(C(=O)c4ccco4)[C@H]3C2)n1 | 0
O=C(NC1CCc2n[nH]c(=O)n2CC1)c1ccc(Br)o1 (stereo not drawn) | 0
Cc1ccc(NC(=O)C2CCN(C(=O)c3ncn4c3COC(c3ccc(F)cc3)C4)CC2)c(F)c1 (stereo not drawn) | 0
Cc1cnc(CCNC(=O)c2ccnn2C)n1CC1CC1 | 0
C#CCNC(=O)C[C@@H]1c2nc(NC(=O)c3c(F)cccc3F)sc2C[C@@H]2[C@](C)(CO)[C@H](O)CC[C@]21C | 0
Cc1cc(C)cc(NC(=O)N2c3ccccc3CC2c2noc(C3CCOCC3)n2)c1 (stereo not drawn) | 0
SMILES | Pf Dd2 inh
C=CCNC(=O)Cc1ccc(N(Cc2ccccc2)C(=O)c2ccco2)cc1 | 0
Cc1cc(NS(=O)(=O)c2ccc3c(c2)CN(C(=O)CCC(C)C)CC3)no1 | 0
CN(C)[C@H]1C[C@@H](Cc2cc(COc3ccccc3)on2)C1(C)C | 0
OC1CN(Cc2ccccc2)CCN(Cc2ccc(OC(F)F)cc2)C1 (stereo not drawn) | 0
CC1CCCCN1CCNC(=O)c1ccc(Cn2c(SCc3ccccc3)nc3cccnc32)cc1 (stereo not drawn) | 5.6µM
COc1cccc(CN2CC[C@H]3COC(=O)N3c3ccc(OC)cc3C2)c1 | 0
N#Cc1cccc(CN2CCOC[C@H]2c2ncc(-c3ccc(F)cc3)[nH]2)c1 | 0
OC[C@@H]1O[C@H](CNCc2ccc(F)cc2)[C@H](N2CCCC2)[C@@H]1O | 0
Cc1ccccc1Nc1nnc(-c2ccc(C)c(S(=O)(=O)N3CCN(C)CC3)c2)c2ccccc12 | 0
COc1ccc(-c2ccc3c(N)c(C(=O)Nc4cccc(C)c4)sc3n2)cc1 | 0
COc1ccccc1N1CCCc2ncc(C(=O)NCCc3c[nH]c4ccccc34)cc21 | 0
CC(C)CCN(C1CCOCC1)C1CCN(Cc2ccc[nH]2)CC1 | 3.2µM
CNC(=O)[C@@H]1CN(C(=O)c2conc2C)C[C@H]1COC | 0
c1cncc(CN2CCC[C@H]2c2nc(-c3ccc(-n4ccnc4)nc3)no2)c1 | 8.9µM
c1coc(-c2ccnc3nc(C4CCC4)nn23)c1 | 0
COc1ccccc1Cc1nc2ccccc2nc1SCC(=O)N1CCCCC1 | 0
COCCC1(C(=O)O)CCCCC(=O)N1 (stereo not drawn) | 0
COC(=O)c1ccc(Cn2c(SCc3ccccc3)nc3ccncc32)cc1 | 0
O=C(Nc1cccc(Cl)c1)c1cnc2c(c1)N([S+](=O)([O-])c1cccnc1)CCC2 | 11.2µM
Cc1ccc(C)c(CN2CCC(CNC(=O)c3cc4ccc5cccnc5c4[nH]3)CC2)c1 | 2.8µM
N#Cc1ccc(-c2nc(C3CC(=O)N(c4ccc(F)cc4)C3)no2)cc1 (stereo not drawn) | 0
COCCN1C(=O)CS(=O)C12CCN(S(=O)(=O)c1ccc(F)cc1)CC2 (stereo not drawn) | 0
CCN(CC)c1ncccc1CNC(=O)C1CCOC1 (stereo not drawn) | 0
Cc1ccc(C(=O)N2CCC(n3cc(-c4nc(C5CC5)no4)nn3)C2)s1 (stereo not drawn) | 10µM
COc1ccc(NC(=O)c2nnn(CC(=O)Nc3cc(C)cc(C)c3)c2N)c(OC)c1 | 0
Cc1cn2nnc(C(=O)N3CCC(C(=O)NC4CCCCC4)CC3)c2c(=O)[nH]1 | 0
CS(=O)(=O)N1CCC(C2CCN(C(=O)c3ccc(F)c(Cl)c3)C2)CC1 (stereo not drawn) | 0

Screens deposited in PubChem BioAssay by National Center for Advancing Translational Sciences (NCATS).
